# Records with an inconclusive call do not appear. Active and inactive are the calls of the source. The calls were made as follows: active = hit-call score of the fitted dose curve at least 0.9, where 1 is the maximum; inconclusive = response in the unintended direction; inactive = score below 0.9.
# Legend:
# [1] = target: rat Neurotensin Receptor (NTS), Ntsr1 (gene 366274) (UniProt P20789); assay: NVS_GPCR_rNTS: NovaScreen (NVS) G Protein-Coupled Receptor Assay for rat Neurotensin Receptor (NTS) (AID 2283308)
# Chain of rat Neurotensin Receptor (NTS), Ntsr1 (gene 366274) (P20789 whole entry, looked up): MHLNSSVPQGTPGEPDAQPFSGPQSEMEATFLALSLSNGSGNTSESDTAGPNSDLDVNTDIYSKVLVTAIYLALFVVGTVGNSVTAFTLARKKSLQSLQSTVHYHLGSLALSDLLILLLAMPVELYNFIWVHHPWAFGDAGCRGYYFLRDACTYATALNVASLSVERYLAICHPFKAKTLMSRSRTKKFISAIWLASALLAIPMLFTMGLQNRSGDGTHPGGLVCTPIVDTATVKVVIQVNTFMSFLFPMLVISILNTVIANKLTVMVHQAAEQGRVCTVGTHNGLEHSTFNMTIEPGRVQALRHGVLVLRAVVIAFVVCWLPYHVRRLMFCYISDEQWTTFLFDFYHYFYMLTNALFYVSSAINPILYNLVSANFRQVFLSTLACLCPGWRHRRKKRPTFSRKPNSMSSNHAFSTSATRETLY
# Outline: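 Rat forebrain membranes; radioligand binding with competitive displacement, read by filter-based scintillation counting 1 h after dosing. Primary screen in duplicate at 25 uM; actives (e.g., 30% inhibition) rerun in concentration-response up to 50 uM, loss-of-signal versus DMSO.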
# [2] = target: bovine Gamma-Aminobutyric Acid Type A Receptor BDZ, alpha 1 site (GABARa1), GABRA1 (gene 780973) (UniProt P08219); assay: NVS_LGIC_bGABARa1: NovaScreen (NVS) Ligand-Gated Ion Channel Assay for bovine Gamma-Aminobutyric Acid Type A Receptor BDZ, alpha 1 site (GABARa1) (AID 2283321)
# Chain of bovine Gamma-Aminobutyric Acid Type A Receptor BDZ, alpha 1 site (GABARa1), GABRA1 (gene 780973) (P08219 whole entry, looked up): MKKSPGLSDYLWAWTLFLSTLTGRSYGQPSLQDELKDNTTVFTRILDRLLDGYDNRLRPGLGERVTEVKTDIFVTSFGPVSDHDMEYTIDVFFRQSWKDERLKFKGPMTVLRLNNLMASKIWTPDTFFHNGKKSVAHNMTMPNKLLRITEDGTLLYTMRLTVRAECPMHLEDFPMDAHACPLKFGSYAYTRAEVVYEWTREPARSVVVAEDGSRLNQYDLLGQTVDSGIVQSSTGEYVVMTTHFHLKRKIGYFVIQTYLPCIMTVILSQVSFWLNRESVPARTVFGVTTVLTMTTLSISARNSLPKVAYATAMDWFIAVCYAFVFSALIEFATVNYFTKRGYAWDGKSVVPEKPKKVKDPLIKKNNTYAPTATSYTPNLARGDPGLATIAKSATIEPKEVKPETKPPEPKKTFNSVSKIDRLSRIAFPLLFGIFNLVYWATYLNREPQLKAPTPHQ
# Outline: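 Radioligand competition binding on bovine cortical membranes, 0.75 h, filter-based scintillation counting. Primary single concentration 25 uM in duplicate; actives rerun in concentration-response to 50 uM max. Loss of signal fitted versus DMSO.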
# [3] = target: human Neonicotinoid receptor (NNR), CHRNA2 (gene 1135) (UniProt Q15822); assay: NVS_LGIC_hNNR_NBungSens: NovaScreen (NVS) Ligand-Gated Ion Channel Assay for human Neonicotinoid receptor (NNR) (AID 2283313)
# Chain of human Neonicotinoid receptor (NNR), CHRNA2 (gene 1135) (Q15822 whole entry, looked up): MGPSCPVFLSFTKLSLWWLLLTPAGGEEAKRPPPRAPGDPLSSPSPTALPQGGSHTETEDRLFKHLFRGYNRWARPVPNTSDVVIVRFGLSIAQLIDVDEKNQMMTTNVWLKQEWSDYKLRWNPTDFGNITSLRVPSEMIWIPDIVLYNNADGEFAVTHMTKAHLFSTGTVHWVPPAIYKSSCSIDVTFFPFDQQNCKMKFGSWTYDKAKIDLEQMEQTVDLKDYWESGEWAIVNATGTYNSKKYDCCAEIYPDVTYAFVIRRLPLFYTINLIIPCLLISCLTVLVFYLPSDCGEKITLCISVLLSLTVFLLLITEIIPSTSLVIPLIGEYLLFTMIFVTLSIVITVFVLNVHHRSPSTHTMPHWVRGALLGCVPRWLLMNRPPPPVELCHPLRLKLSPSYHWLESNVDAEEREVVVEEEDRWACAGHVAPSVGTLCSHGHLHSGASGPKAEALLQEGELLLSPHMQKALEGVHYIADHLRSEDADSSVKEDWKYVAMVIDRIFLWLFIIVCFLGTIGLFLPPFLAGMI
# Outline: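 Radioligand displacement on human neuroblastoma membranes, 2 h, filter-based scintillation counting. Primary screen in duplicate at 25 uM; chemicals passing threshold (e.g. 30% inhibition) run singleton concentration-response to 50 uM; loss of binding fitted versus DMSO.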
# [4] = target: rat Neonicotinoid receptor (NNR), Chrna7 (gene 25302) (UniProt Q05941); assay: NVS_LGIC_rNNR_BungSens: NovaScreen (NVS) Ligand-Gated Ion Channel Assay for rat Neonicotinoid receptor (NNR) (AID 2283315)
# Chain of rat Neonicotinoid receptor (NNR), Chrna7 (gene 25302) (Q05941 whole entry, looked up): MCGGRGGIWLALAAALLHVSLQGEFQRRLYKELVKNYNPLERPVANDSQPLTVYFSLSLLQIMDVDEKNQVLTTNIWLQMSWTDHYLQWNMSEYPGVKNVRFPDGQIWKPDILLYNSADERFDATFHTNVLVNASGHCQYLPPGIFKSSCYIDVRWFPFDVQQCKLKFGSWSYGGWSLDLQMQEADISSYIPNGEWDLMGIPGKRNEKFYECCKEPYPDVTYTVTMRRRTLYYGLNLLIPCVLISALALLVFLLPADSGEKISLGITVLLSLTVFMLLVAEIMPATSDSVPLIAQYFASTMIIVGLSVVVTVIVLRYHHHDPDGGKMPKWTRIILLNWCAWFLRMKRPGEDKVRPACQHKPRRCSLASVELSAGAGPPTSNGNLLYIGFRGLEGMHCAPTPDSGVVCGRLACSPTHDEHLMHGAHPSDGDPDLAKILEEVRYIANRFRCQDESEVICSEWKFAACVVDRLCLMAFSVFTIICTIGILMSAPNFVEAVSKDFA
# Outline: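 Radioligand displacement binding on rat cortical membranes, 2.5 h incubation, filtration and scintillation counting. Loss of specific binding fitted relative to DMSO.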
# NCBI gene 24521 = assay: NVS_IC_rKATPCh: NovaScreen (NVS) Ion Channel Assay for rat Potassium Channel, ATP-Sensitive (KATPCh) (AID 2283319)
# Outline: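 Rat cortical membranes; radioligand binding at ATP-sensitive K channel site, filter-based scintillation counting 2 h after dosing. Single-point duplicate screen at 25 uM, hits rerun in concentration-response up to 50 uM; loss of signal versus DMSO.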
# [5] = target: rat Glutamate, NMDA Agonist Site (GluNMDA), Grin1 (gene 24408) (UniProt P35439); assay: NVS_LGIC_rGluNMDA_Agonist: NovaScreen (NVS) Ligand-Gated Ion Channel Assay for rat Glutamate, NMDA Agonist Site (GluNMDA) (AID 2283327)
# Outline: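 Rat forebrain membranes, radioligand binding in the agonist-site protocol; 1 h after dosing; filter-based scintillation counting. Single-concentration duplicate screen at 25 uM, then concentration-response up to 50 uM for actives; gain-of-signal vs DMSO.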
# [6] = target: rat Opioid Receptor, Non-selective Sodium (Na+) Binding, Oprm1 (gene 25601) (UniProt P33535); assay: NVS_GPCR_rOpiate_NonSelectiveNa: NovaScreen (NVS) G Protein-Coupled Receptor Assay for rat Opioid Receptor, Non-selective Sodium (Na+) Binding (AID 2283311)
# Chain of rat Opioid Receptor, Non-selective Sodium (Na+) Binding, Oprm1 (gene 25601) (P33535 whole entry, looked up): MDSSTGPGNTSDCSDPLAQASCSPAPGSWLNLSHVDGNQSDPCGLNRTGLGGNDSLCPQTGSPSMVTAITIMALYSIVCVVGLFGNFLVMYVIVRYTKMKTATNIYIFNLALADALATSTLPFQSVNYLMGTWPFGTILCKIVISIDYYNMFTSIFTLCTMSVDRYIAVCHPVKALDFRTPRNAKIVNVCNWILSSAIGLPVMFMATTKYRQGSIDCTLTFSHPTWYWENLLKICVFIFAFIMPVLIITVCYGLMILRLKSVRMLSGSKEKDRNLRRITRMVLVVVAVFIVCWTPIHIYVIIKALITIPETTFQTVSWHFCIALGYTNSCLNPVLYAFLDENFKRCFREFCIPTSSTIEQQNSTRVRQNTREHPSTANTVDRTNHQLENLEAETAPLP
# Outline: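 Rat forebrain membranes, radioligand displacement with filter scintillation counting, 1.5 h incubation. Screened in duplicate at 25 µM; hits then run in concentration-response up to 50 µM; loss of binding fitted versus DMSO.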
# [7] = target: rat Somatostatin Receptor (SST), Sstr1 (gene 25033) (UniProt P28646); assay: NVS_GPCR_rSST: NovaScreen (NVS) G Protein-Coupled Receptor Assay for rat Somatostatin Receptor (SST) (AID 2283314)
# Chain of rat Somatostatin Receptor (SST), Sstr1 (gene 25033) (P28646 whole entry, looked up): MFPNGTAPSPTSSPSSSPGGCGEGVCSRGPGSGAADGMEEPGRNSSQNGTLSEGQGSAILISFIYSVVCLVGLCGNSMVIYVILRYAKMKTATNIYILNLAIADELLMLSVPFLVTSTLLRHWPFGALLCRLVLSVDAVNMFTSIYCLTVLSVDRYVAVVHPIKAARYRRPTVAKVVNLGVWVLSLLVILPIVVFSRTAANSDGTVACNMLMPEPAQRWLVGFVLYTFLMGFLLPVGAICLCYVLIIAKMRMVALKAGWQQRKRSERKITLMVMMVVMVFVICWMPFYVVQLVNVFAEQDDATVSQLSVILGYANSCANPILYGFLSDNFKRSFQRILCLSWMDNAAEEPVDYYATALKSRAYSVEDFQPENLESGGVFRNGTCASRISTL
# Outline: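 Rat forebrain membranes; radioligand displacement read by filter-based scintillation counting 1 h after dosing. Primary screen in duplicate at 25 uM. Actives (e.g., 30% inhibition) were rerun as concentration-response to 50 uM max and fitted against DMSO.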
# [8] = target: rat Vasopressin 1 Receptor (V1), Avpr1a (gene 25107) (UniProt P30560); assay: NVS_GPCR_rV1: NovaScreen (NVS) G Protein-Coupled Receptor Assay for rat Vasopressin 1 Receptor (V1) (AID 2283316)
# Chain of rat Vasopressin 1 Receptor (V1), Avpr1a (gene 25107) (P30560 whole entry, looked up): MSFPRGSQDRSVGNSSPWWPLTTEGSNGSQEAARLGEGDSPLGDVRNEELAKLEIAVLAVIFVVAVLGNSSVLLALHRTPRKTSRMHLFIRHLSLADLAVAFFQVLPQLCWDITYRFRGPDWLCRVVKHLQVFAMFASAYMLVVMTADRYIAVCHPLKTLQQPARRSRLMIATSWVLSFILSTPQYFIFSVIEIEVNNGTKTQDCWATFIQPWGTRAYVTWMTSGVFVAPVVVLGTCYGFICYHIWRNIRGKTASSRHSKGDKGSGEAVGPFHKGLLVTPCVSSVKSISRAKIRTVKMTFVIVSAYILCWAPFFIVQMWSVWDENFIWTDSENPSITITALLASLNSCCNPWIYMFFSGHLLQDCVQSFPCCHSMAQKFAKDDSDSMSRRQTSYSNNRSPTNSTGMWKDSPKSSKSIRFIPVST
# Outline: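 Radioligand binding on rat liver membranes, 1.5 h incubation, filter-based scintillation counting. Single 25 uM screen in duplicate; chemicals meeting threshold (e.g. 30% inhibition) run in concentration-response up to 50 uM.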
# [9] = NVS_IC_rCaDHPRCh_L: NovaScreen (NVS) Ion Channel Assay for rat Calcium Channel, Type L, Dihydropyridine Site (CaDHPRCh_L) (AID 2283320)
# Outline: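 Radioligand binding to dihydropyridine site on rat cortical membranes, filter-based scintillation counting, 1 h after dosing. Screened in duplicate at 25 uM; actives rerun in concentration-response up to 50 uM. Loss of signal versus DMSO baseline.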
# [10] = target: rat Thyrotropin Releasing Hormone Receptor (TRH), Trhr (gene 25570) (UniProt Q01717); assay: NVS_GPCR_rTRH: NovaScreen (NVS) G Protein-Coupled Receptor Assay for rat Thyrotropin Releasing Hormone Receptor (TRH) (AID 2283329);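 also: hit means lower bound tracer signal versus DMSO baseline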
# Chain of rat Thyrotropin Releasing Hormone Receptor (TRH), Trhr (gene 25570) (Q01717 whole entry, looked up): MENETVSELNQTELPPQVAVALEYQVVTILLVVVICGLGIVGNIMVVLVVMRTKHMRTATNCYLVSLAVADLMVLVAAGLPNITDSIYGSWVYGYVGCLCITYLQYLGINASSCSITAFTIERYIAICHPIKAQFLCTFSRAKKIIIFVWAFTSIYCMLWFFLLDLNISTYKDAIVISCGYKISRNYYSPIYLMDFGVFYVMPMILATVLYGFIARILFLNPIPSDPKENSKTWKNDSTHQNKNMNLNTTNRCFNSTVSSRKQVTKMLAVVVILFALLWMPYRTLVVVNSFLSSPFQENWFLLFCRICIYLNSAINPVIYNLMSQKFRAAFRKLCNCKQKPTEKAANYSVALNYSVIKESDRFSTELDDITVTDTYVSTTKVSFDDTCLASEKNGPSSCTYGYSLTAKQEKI
# Outline: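 Rat forebrain membrane prep, radioligand displacement, filter scintillation readout at 4 h. Single conc 25 uM, duplicate; actives retested as concentration series. DMSO = negative control/baseline.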
# [11] = target: rat Opioid Receptor, Non-selective Binding, Oprm1 (gene 25601) (UniProt P33535); assay: NVS_GPCR_rOpiate_NonSelective: NovaScreen (NVS) G Protein-Coupled Receptor Assay for rat Opioid Receptor, Non-selective Binding (AID 2283318)
# Chain of rat Opioid Receptor, Non-selective Binding, Oprm1 (gene 25601) (P33535 whole entry, looked up): as the sequence (P33535 whole entry, looked up) above
# Outline: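 Rat forebrain membranes, cell-free radioligand binding with filter-based scintillation counting, read 1.5 h after dosing. Primary screen in duplicate at 25 uM; actives retested in concentration series. Loss of signal versus DMSO baseline scored.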
# [12] = target: rat Neurokinin-1 Receptor (NK1), Tacr1 (gene 24807) (UniProt P14600); assay: NVS_GPCR_rNK1: NovaScreen (NVS) G Protein-Coupled Receptor Assay for rat Neurokinin-1 Receptor (NK1) (AID 2283309)
# Chain of rat Neurokinin-1 Receptor (NK1), Tacr1 (gene 24807) (P14600 whole entry, looked up): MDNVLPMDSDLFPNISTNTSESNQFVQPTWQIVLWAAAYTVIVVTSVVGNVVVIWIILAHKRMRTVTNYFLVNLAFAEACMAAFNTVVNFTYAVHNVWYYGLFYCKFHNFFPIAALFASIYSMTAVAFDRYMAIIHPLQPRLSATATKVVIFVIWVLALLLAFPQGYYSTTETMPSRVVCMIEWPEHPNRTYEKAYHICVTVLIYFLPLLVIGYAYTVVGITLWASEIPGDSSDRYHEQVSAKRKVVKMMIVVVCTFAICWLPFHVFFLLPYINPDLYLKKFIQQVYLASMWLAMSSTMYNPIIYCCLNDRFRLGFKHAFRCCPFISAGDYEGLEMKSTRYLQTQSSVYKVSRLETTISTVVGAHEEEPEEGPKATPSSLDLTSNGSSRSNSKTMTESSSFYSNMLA
# Outline: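 Rat submaxillary gland membranes; radioligand displacement read by filter-based scintillation counting after 1 h. Primary screen in duplicate at 25 uM; actives retested in concentration series; loss of binding fitted versus DMSO.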
# [13] = target: Sodium channel protein type 1 subunit alpha (Rattus norvegicus) (UniProt P04774); assay: NVS_IC_rNaCh_site2: NovaScreen (NVS) Ion Channel Assay for rat Sodium Channel, Site 2 (NaCh) (AID 2283322);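 also: hit means loss of radioligand binding signal relative to DMSO so AC50 marks displacement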
# Outline: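 Membranes: rat forebrain. Format: competitive radioligand displacement, filter separation, scintillation readout, 1 h exposure. Primary screen in duplicate at 25 uM; actives retested in concentration series.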
structure (smiles),measurement,setting,value
O=C(Nc1ccccc1-c1ccc(Cl)cc1)c1cccnc1Cl,outcome,[1],inactive
same,outcome,[2],inactive
N#CN=C1SCCN1Cc1ccc(Cl)nc1,AC50,[3],4.45 µM (active)
same,AC50,[4],5.39 µM (active)
same,outcome,[2],inactive
CC(C)N1C(=O)c2ccccc2NS1(=O)=O,outcome,NCBI gene 24521,inactive
same,outcome,[5],inactive
O=C1C2CC=CCC2C(=O)N1SC(Cl)(Cl)Cl (stereo unspecified),outcome,[6],inactive
same,AC50,[7],5.93 µM (active)
COc1cc(OC)nc(NC(=O)NS(=O)(=O)c2ncccc2OCC(F)(F)F)n1,AC50,[8],16.4 µM (active)
COP(=S)(OC)SCn1nnc2ccccc2c1=O,outcome,NCBI gene 24521,inactive
same,AC50,[2],10.1 µM (active)
CCOC(=O)C(C)OC(=O)c1cc(Oc2ccc(C(F)(F)F)cc2Cl)ccc1[N+](=O)[O-] (stereo unspecified),AC50,[7],41.1 µM (active)
same,AC50,[9],25 µM (active)
same,outcome,[10],inactive
CCOc1cc(C(C)(C)C)ccc1C1COC(c2c(F)cccc2F)=N1 (stereo unspecified),outcome,[11],inactive
same,outcome,NCBI gene 24521,inactive
COC(=O)N(C(=O)N1CO[C@@]2(C(=O)OC)Cc3cc(Cl)ccc3C2=N1)c1ccc(OC(F)(F)F)cc1,outcome,[4],inactive
Cn1c(-c2ccccc2)cc(-c2ccccc2)[n+]1C,outcome,[12],inactive
same,AC50,[13],2.36 µM (active)
CCCN(CC)CC1COC2(CCC(C(C)(C)C)CC2)O1 (stereo unspecified),AC50,[6],13.8 µM (active)
same,outcome,[11],inactive
same,AC50,[13],0.822 µM (active)
CCOP(=O)(OCC)Oc1nc(Cl)c(Cl)cc1Cl,AC50,[6],25 µM (active)
same,AC50,[7],6.64 µM (active)
same,AC50,[11],11.1 µM (active)
